This passage reports AC50 and outcome results from PubChem BioAssay (EPA / NIEHS).

“And” between values parts separate entries of the source, which are not always exact repeats. Equal values may be shown once. A structure can be active in one record and inactive in another. The source made the active and inactive calls. The calls were made as follows: active = hit-call score of the fitted dose curve at least 0.9, where 1 is the maximum; inactive = score below 0.9.

Assay [1] in a line: ATG_PXRE_CIS: Attagene CIS-FACTORIAL HepG2 Assay for human Pregnane X Receptor Element (PXRE) (AID 2282957). To be noted: HepG2 Attagene CIS-FACTORIAL PXRE reporter, mRNA; actives raise or lower the signal. An outline of the steps: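 Endogenous transcription factor activity in HepG2 was gauged through induction of reporter mRNA driven by a cis-regulating promoter element, sampled 24 h post-treatment. Activity was fitted in both directions against DMSO negative control.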

A short description of assay [2]: ATG_Sox_CIS: Attagene CIS-FACTORIAL HepG2 Assay for human SRY-box transcription factor (SOX) (AID 2282960). The conditions noted are these: HepG2 Attagene cis-factorial SOX reporter, mRNA; actives raise or lower the signal. Put shortly:
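After 24 h of chemical treatment, transfected HepG2 reporter cells are lysed for total RNA. Transcript levels come from RT-PCR with labelled primer extension and capillary electrophoresis, analysed bidirectionally versus DMSO.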

Assay [3] addresses Transcription factor Sp1 (Homo sapiens) (UniProt P08047). The assay is described as follows: ATG_Sp1_CIS: Attagene CIS-FACTORIAL HepG2 Assay for human Specificity Protein 1 (Sp1) (AID 2282961). The conditions noted are these: HepG2 Sp1 cis-reporter transcription, actives raise or lower the signal. Put shortly:
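Sp1-driven reporter mRNA, read as capillary electrophoresis fluorescence after RT-PCR, in transiently transfected HepG2 cells dosed for 24 h; signal change in either direction relative to DMSO.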

Assay [4] can be described thus: ATG_SREBP_CIS: Attagene CIS-FACTORIAL HepG2 Assay for human Sterol Regulatory Element Binding (SREBP) (AID 2282962). The conditions noted are these: HepG2 Attagene cis-factorial SREBP reporter, mRNA; actives raise or lower the signal. An outline of the steps:
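Readout: fluorescent reporter-transcript peaks resolved by capillary electrophoresis after RT-PCR. Cells were human HepG2 carrying transfected cis-promoter reporter constructs, dosed for 24 h. Gain or loss of signal was fitted against DMSO controls.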

The target of assay [5] is Signal transducer and activator of transcription 3 (Homo sapiens) (UniProt P40763). The assay is described as follows: ATG_STAT3_CIS: Attagene CIS-FACTORIAL HepG2 Assay for human Signal Transducer and Activator of Transcription 3 (STAT3) (AID 2282963). The conditions noted are these: HepG2, Attagene cis-factorial STAT3 reporter transcription; actives raise or lower the signal. Put shortly:
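HepG2, MRTU-transfected, 24 h dosing. RNA → RT → PCR → FAM label → HpaI → CE. Bidirectional fit vs DMSO.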

The nature of assay [6]: ATG_TA_CIS: Attagene CIS-FACTORIAL HepG2 Assay for human TA Basal Promoter (AID 2282964). The conditions noted are these: HepG2 Attagene CIS-factorial TA basal promoter reporter; actives raise or lower the signal. An outline of the steps:
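Transfected HepG2, 24 h compound exposure; RNA → RT-PCR → FAM primer extension → HpaI cut → CE fluorescence. Gain/loss-of-signal fitted against DMSO negative control. Background-control readout.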

Assay [7] in a line: ATG_TCF_b_cat_CIS: Attagene CIS-FACTORIAL HepG2 Assay for human T-Cell-Factor with beta-catenin (TCF/b-cat) (AID 2282965). To be noted: HepG2 TCF/beta-catenin cis-reporter transcription, actives raise or lower the signal. Put shortly:
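In this cis-format system, transfected HepG2 cells report endogenous transcription factor activity. Readout after 24 h exposure is reporter transcript abundance from RT-PCR and capillary electrophoresis, analysed for gain or loss of signal versus DMSO.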

Assay [8] is described as follows: ATG_PPRE_CIS: Attagene CIS-FACTORIAL HepG2 Assay for human Peroxisome Proliferator-activated Response Element (PPRE) (AID 2282958). To be noted: HepG2 PPRE cis-element reporter, Attagene transcription factor profiling; actives raise or lower the signal. Put shortly:
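Multiplexed reporter transcription units under cis-regulatory promoters were transfected into HepG2 cells to capture endogenous factor activity. A 24 h incubation preceded RNA isolation and fluorescent RT-PCR fragment analysis.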

The nature of assay [9]: ATG_RORE_CIS: Attagene CIS-FACTORIAL HepG2 Assay for human RAR-related Orphan Receptor Element (RORE) (AID 2282959). The conditions noted are these: HepG2 Attagene cis-factorial RORE reporter, mRNA; actives raise or lower the signal. An outline of the steps:
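Fluorescence intensity of reporter-specific cDNA fragments, separated by capillary electrophoresis, gives the signal. Source: HepG2 liver cells transiently transfected with cis-element reporters and exposed 24 h; DMSO-normalized bidirectional fit.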

Signal transducer and activator of transcription 3 (Homo sapiens), sequence (P40763 whole entry, looked up): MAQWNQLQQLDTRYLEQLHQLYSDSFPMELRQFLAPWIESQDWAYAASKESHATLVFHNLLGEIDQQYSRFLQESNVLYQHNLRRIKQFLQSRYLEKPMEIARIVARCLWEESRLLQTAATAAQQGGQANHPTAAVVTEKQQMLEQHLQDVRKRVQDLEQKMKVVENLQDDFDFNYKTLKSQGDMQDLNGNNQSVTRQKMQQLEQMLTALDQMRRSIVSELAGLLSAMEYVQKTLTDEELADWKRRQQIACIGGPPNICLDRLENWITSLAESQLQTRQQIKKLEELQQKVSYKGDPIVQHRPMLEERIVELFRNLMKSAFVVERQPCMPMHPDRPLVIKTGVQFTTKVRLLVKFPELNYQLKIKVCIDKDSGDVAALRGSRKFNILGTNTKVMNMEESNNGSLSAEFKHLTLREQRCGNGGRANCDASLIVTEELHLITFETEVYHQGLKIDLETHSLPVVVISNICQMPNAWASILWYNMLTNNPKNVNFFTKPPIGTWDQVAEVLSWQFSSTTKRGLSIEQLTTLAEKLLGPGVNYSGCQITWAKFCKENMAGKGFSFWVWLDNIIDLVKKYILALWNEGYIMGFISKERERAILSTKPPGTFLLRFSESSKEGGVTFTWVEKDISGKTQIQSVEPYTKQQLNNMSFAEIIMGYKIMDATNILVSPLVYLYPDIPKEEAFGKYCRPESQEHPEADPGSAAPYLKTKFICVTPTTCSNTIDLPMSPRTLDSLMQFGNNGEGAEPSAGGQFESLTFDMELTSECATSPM
Transcription factor Sp1 (Homo sapiens), sequence (P08047 whole entry, looked up): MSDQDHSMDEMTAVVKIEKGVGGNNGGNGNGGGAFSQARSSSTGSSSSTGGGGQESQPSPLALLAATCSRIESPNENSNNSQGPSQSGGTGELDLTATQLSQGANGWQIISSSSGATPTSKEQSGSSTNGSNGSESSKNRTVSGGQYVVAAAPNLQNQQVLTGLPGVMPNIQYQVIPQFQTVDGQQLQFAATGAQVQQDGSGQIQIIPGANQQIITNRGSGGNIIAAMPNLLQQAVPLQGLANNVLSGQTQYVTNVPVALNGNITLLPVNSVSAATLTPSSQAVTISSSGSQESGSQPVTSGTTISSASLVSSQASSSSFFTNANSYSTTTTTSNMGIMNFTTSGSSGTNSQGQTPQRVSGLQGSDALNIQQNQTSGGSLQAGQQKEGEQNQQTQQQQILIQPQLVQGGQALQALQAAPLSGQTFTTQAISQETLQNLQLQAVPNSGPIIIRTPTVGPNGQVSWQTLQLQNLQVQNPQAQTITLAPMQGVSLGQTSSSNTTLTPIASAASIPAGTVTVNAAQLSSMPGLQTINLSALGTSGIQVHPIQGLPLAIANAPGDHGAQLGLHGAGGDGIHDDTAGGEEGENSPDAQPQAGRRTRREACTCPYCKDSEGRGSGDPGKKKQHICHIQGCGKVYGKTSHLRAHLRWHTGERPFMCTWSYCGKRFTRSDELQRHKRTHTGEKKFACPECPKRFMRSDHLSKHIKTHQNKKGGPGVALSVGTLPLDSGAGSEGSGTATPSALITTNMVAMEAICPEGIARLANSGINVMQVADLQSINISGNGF

One may read the AC50 as the midpoint of the concentration-response curve, whichever way the signal moves. As for `COc1ccc(O)c(C(C)(C)C)c1`, the AC50 is 8.2 µM (active) in [1], 184 µM (active) in assay [3] and 162 µM (active) in assay [7]. Besides, the outcome in assay [2], in [4], in assay [5] and in [6] was inactive.

With `ClC1=C(Cl)[C@]2(Cl)[C@@H]3[C@@H]4C[C@@H]([C@H]5O[C@@H]45)[C@@H]3[C@@]1(Cl)C2(Cl)Cl`, the concentration at half-maximal activity (AC50) was 2.36 µM (active) in [1], 81.4 µM (active) in [9] and 56.2 µM (active) in assay [7]. For the same compound, the compound was classed as inactive in assay [8], in assay [2], in assay [3], in assay [4], in assay [5] and in assay [6].

For the compound `Oc1ccc(Cl)cc1Cl`, the AC50 in assay [1] is 64.5 µM (active). Besides, the result in assay [8], in assay [9], in [2], in assay [3], in assay [4] and in assay [5] was inactive. Further, the compound was classed as inactive in assay [6] and in [7].

Regarding `CN(C)CCO`, the AC50 in [1] was 100 µM (active). Also, the compound was called inactive in assay [1], in assay [8], in assay [9], in [2], in assay [3] and in [4]. Further, the compound was classed as inactive in assay [5], in assay [6] and in [7].

For `Cc1cc(O)ccc1Cl`, the outcome in [1], in assay [8], in [9], in assay [2], in assay [3] and in assay [4] was inactive. Also, the result in [5], in assay [6] and in assay [7] was inactive.

As for `O=C(NC(=O)c1c(F)cccc1F)Nc1cc(Cl)c(OC(F)(F)C(F)F)c(Cl)c1`, the compound was classed as inactive in assay [1], in assay [8], in assay [9], in [2], in assay [3] and in assay [4]. Further, the compound was classed as inactive in assay [5], in [6] and in [7].

As to `O=C(O)C(F)(F)C(F)(F)C(F)(F)C(F)(F)C(F)(F)C(F)(F)C(F)(F)C(F)(F)F`, the AC50 in assay [1] is 22.7 µM (active) and 38.2 µM (active) and 13.6 µM (active); in assay [8], 33.4 µM (active) and 89.8 µM (active) and 34 µM (active); in assay [9], 214 µM (active) and 34.7 µM (active); in assay [6], 50 µM (active); in assay [7], 33.4 µM (active) and 150 µM (active) and 50 µM (active). Besides, the call in assay [9], in assay [2], in assay [3], in [4], in assay [5] and in [6] was inactive.

On to `ClC1=C(Cl)[C@]2(Cl)[C@@H]3[C@H]4C[C@H]([C@@H]5O[C@H]45)[C@@H]3[C@@]1(Cl)C2(Cl)Cl`, for which the AC50 in [1] was 1.58 µM (active); in assay [7], 4.74 µM (active). Also, the compound was classed as inactive in assay [8], in assay [9], in assay [2], in assay [3], in [4] and in [5]. Further, the result in assay [6] was inactive.

On to `Cc1cc2c3c(c1)C(c1ccccc1)=N[C@@H](NC(=O)c1ccncc1)C(=O)N3CC2`, for which the AC50 is 0.909 µM (active) in assay [1]; 6.95 µM (active) in assay [9]; 181 µM (active) in assay [3]; 19.9 µM (active) in assay [4]; 100 µM (active) in [6]; 35.8 µM (active) in [7]. The compound was called inactive in assay [8], in [2] and in [5].

Take `COS(=O)(=O)OC`: the call in [1], in assay [8], in assay [9], in assay [2], in assay [3] and in assay [4] was inactive. Besides, the compound was called inactive in [5], in assay [6] and in [7].

For `C=CC(=O)NCNC(=O)C=C`, the call in assay [1], in assay [8], in assay [2], in assay [3], in assay [4] and in assay [5] was inactive. Moreover, the result in [6] and in assay [7] was inactive.

With `CCC(=O)O[C@H]1CC[C@H]2[C@@H]3CCC4=CC(=O)CC[C@]4(C)[C@H]3CC[C@]12C`, the AC50 in assay [1] was 26.7 µM (active) [middle of 4 runs]; in assay [9] it was 119 µM (active); in assay [2], 152 µM (active); in [3], 164 µM (active) and 181 µM (active); in assay [4] it was 137 µM (active) [middle of 4 runs]; in assay [6], 100 µM (active) and 129 µM (active). Moreover, in [7], the AC50 is 100 µM (active) and 92.5 µM (active). Moreover, the compound was called inactive in [8], in [9], in [2], in assay [3], in [5] and in [6]. In addition, the compound was classed as inactive in assay [7].

Take `CCSC(=O)N(CC)C1CCCCC1`: the AC50 in assay [1] is 12.3 µM (active). For the same compound, the compound was classed as inactive in [8], in [9], in assay [2], in [3], in assay [4] and in assay [5]. The compound was classed as inactive in assay [6] and in assay [7].

Consider `CCCCCCOC(=O)c1ccccc1C(=O)OCCCCCC`, for which the half-maximal activity concentration (AC50) is 3.19 µM (active) in assay [1] and 2.84 µM (active) in assay [8]. For the same compound, the call in assay [9], in assay [2], in assay [3], in assay [4], in assay [5] and in assay [6] was inactive. Besides, the result in assay [7] was inactive.

With `Oc1ccc(C(c2ccc(O)cc2)(C(F)(F)F)C(F)(F)F)cc1`, the AC50 was 4.15 µM (active) [middle of 4 runs] in assay [1]; 11.1 µM (active) and 5.95 µM (active) and 16.8 µM (active) in assay [8]; 18.8 µM (active) and 18.4 µM (active) in [3]; 11.1 µM (active) and 8.78 µM (active) in assay [7]. The call in [8], in assay [2], in assay [3], in assay [4], in assay [5] and in [6] was inactive. In addition, the result in assay [7] was inactive.
